Experimental data published in PubChem BioAssay (Tox21).
Calls of active or inactive are those of the source. Where a call stands in place of a potency, no number is given. Unless noted, calls come from the whole dose curve; as a rule, active = well fitted activation curve with a large enough effect in the repeat runs; inconclusive = weak or mixed curves; inactive = flat fitted curve, though single readings scatter.

target: Gonadotropin-releasing hormone receptor (Homo sapiens) (UniProt P30968); experiment: Human gonadotropin-releasing hormone receptor (GnRHR) small molecule agonists, calcium flux assay in GnRHR-HEK293 cells (AID 1920063; calls by dose curve; note: nearly all actives have a fitted effect of over 35% in size); details: calcium flux fluorescence, agonist mode; series mostly up to 57.6 µM
Sequence (P30968 whole entry, looked up): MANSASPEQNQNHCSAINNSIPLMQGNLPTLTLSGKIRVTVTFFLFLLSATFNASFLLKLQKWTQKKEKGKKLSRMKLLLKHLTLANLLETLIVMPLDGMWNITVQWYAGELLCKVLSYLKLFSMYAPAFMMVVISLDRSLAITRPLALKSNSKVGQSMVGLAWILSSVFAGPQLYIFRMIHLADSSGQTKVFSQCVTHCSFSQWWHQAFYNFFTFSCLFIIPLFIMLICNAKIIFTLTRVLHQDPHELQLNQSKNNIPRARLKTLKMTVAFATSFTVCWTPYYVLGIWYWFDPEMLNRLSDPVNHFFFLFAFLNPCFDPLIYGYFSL
How it was run: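 HEK293 cells stably expressing human GnRHR were dye-loaded for 1 h at 37 C. Compound was added in agonist mode and fluorescence (Ex/Em 480/540) recorded kinetically for 3 min. Fifteen concentrations, triplicates.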
Potency is the fitted concentration of half-maximal effect.

Row | Structure (SMILES) | Potency
1 | CO[C@@H]1[C@@H](OC)[C@H](C)[C@@](O)(CC(=O)O)O[C@H]1[C@H](C)[C@H]1O[C@@]2(CC[C@@](C)([C@H]3CC[C@@](C)([C@@H]4O[C@@H]([C@H]5O[C@](C)(O)[C@H](C)C[C@@H]5C)C[C@@H]4OC4C[C@H](OC)[C@@H](OC)[C@H](C)O4)O3)O2)C[C@H](O)[C@H]1C (stereo not given in full) | inactive
2 | O=Cc1ccc(O)c(O)c1O | inactive
3 | c1ccc2sc(SN3CCOCC3)nc2c1 | inactive
4 | O=C(O)Cc1ccc(Cl)cc1Cl | inactive
5 | Cc1ccc([N+](=O)[O-])c(N)c1 | inactive
6 | CCN(CC)c1ccc2c(-c3ccccc3C(=O)O)c3ccc(=[N+](CC)CC)cc-3oc2c1 | 34.7 µM (active)
7 | CCCCCCCCCC(C)C=O (stereo not given) | inactive
8 | CCC(Cl)CCC(Cl)C(Cl)CC(Cl)C(Cl)C(Cl)CCl (stereo not given) | inactive
9 | CCOc1ccc(NC(C)=O)cc1N | inactive
10 | OC[C@H]1O[C@@H](OCCc2ccc(O)cc2)[C@H](O)[C@@H](O)[C@@H]1O | inactive
11 | CCc1ccc2c(c1)C(=O)c1ccccc1C2=O | inactive
12 | CC(C)c1cccc(C(C)C)c1NC(=O)NS(=O)(=O)c1cc(C(C)(C)O)co1 | inactive
13 | [Cl][Au]([Cl])[Cl] | inactive
14 | CCc1oc2ccccc2c1C(=O)c1cc(I)c(O)c(I)c1 | inactive
15 | C=C[Si]1(C)O[Si](C)(C=C)O[Si](C)(C=C)O[Si](C)(C=C)O1 (stereo not given) | inactive
16 | CC1=CCC(C(C)C)C=C1 (stereo not given) | inactive
17 | Oc1ccc(N=Nc2ccccc2)cc1 | inactive
18 | Cc1ccc(Cl)cc1N | inactive
19 | Oc1ccc(Cc2ccccc2)cc1 | inactive
20 | Cc1cc(-c2ccc(N=Nc3cc(S(=O)(=O)O)c4ccccc4c3N)c(C)c2)ccc1N=Nc1cc(S(=O)(=O)O)c2ccccc2c1N | inactive

Row | Structure (SMILES) | Potency
21 | CC[C@]12CCCN3CCc4c(n(c5ccccc45)C(=O)C1)[C@@H]32 | inactive
22 | c1ccc2occc2c1 | inactive
23 | C=CCCCCCC | inactive
24 | COC(=O)/C=C(\C)CCC=C(C)C | inactive
25 | CCN(CCC#N)c1ccc(N=Nc2c(Cl)cc([N+](=O)[O-])cc2Cl)cc1 | inactive
26 | CCCCCC[C@@H](O)C/C=C\CCCCCCCC(=O)OC | inactive
27 | N=C(N)N | inactive
28 | NCCN1CCOCC1 | inactive
29 | O=C(c1ccccc1)c1cc(Cl)ccc1O | inactive
30 | O=C(O)C(=O)Cc1ccccc1 | inactive
31 | NCCc1cnc[nH]1 | inactive
32 | CC/C=C1/OC(=O)c2ccccc21 | inactive
33 | O=C1c2ccccc2C(=O)c2c(Cl)cccc21 | inactive
34 | COC(=O)CCCCCCCC(=O)OC | inactive
35 | OCCN1CCN(CCO)CC1 | inactive
36 | CC/C=C\CCCCCO | inactive
37 | O=C(NOCC1CC1)c1ccc(F)c(F)c1Nc1ccc(I)cc1Cl | inactive
38 | c1ccc(-c2nc3ccccc3[nH]2)cc1 | inactive
39 | CC(=O)Nc1cccc(N)c1 | inactive
40 | COc1ccc(C2CNC(=O)C2)cc1OC1CCCC1 (stereo not given) | inactive

target: KiSS-1 receptor (Homo sapiens) (UniProt Q969F8); experiment: Human kisspeptin (KISS1R) small molecule agonists, calcium flux assay in KISS1R-HEK293 cells (AID 1920064); details: KISS1R-HEK293, calcium flux fluorescence, agonist; series mostly up to 76.8 µM
Sequence (Q969F8 whole entry, looked up): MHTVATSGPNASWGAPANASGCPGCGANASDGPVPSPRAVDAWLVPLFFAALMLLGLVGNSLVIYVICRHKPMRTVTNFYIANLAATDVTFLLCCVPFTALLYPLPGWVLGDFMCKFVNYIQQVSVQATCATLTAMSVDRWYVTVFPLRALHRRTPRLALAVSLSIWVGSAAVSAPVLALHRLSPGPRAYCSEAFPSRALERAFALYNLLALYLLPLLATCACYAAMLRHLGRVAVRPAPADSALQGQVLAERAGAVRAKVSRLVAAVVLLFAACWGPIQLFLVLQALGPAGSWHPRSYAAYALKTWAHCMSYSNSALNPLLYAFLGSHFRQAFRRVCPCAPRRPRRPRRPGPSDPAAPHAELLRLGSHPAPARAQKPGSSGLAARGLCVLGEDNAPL
How it was run: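 HEK293 cells stably expressing human KISS1R were loaded with calcium dye for 1 h at 37 C, then given compound; fluorescence (Ex/Em 480/540) was read kinetically for 3 min. Fifteen concentrations, triplicate.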

Row | Structure (SMILES) | Potency
41 | CO[C@@H]1[C@@H](OC)[C@H](C)[C@@](O)(CC(=O)O)O[C@H]1[C@H](C)[C@H]1O[C@@]2(CC[C@@](C)([C@H]3CC[C@@](C)([C@@H]4O[C@@H]([C@H]5O[C@](C)(O)[C@H](C)C[C@@H]5C)C[C@@H]4OC4C[C@H](OC)[C@@H](OC)[C@H](C)O4)O3)O2)C[C@H](O)[C@H]1C (stereo not given in full) | inactive
42 | O=Cc1ccc(O)c(O)c1O | inactive
43 | c1ccc2sc(SN3CCOCC3)nc2c1 | inactive
44 | O=C(O)Cc1ccc(Cl)cc1Cl | inactive
45 | Cc1ccc([N+](=O)[O-])c(N)c1 | inactive
46 | CCN(CC)c1ccc2c(-c3ccccc3C(=O)O)c3ccc(=[N+](CC)CC)cc-3oc2c1 | 49 µM (active)
47 | CCCCCCCCCC(C)C=O (stereo not given) | inactive
48 | CCC(Cl)CCC(Cl)C(Cl)CC(Cl)C(Cl)C(Cl)CCl (stereo not given) | inactive
49 | CCOc1ccc(NC(C)=O)cc1N | inactive
50 | OC[C@H]1O[C@@H](OCCc2ccc(O)cc2)[C@H](O)[C@@H](O)[C@@H]1O | inactive
51 | CCc1ccc2c(c1)C(=O)c1ccccc1C2=O | inactive
52 | CC(C)c1cccc(C(C)C)c1NC(=O)NS(=O)(=O)c1cc(C(C)(C)O)co1 | inactive
53 | [Cl][Au]([Cl])[Cl] | inactive
54 | CCc1oc2ccccc2c1C(=O)c1cc(I)c(O)c(I)c1 | inactive
55 | C=C[Si]1(C)O[Si](C)(C=C)O[Si](C)(C=C)O[Si](C)(C=C)O1 (stereo not given) | inactive
56 | CC1=CCC(C(C)C)C=C1 (stereo not given) | inactive
57 | Oc1ccc(N=Nc2ccccc2)cc1 | inactive
58 | Cc1ccc(Cl)cc1N | inactive
59 | Oc1ccc(Cc2ccccc2)cc1 | inactive
60 | Cc1cc(-c2ccc(N=Nc3cc(S(=O)(=O)O)c4ccccc4c3N)c(C)c2)ccc1N=Nc1cc(S(=O)(=O)O)c2ccccc2c1N | inactive

Row | Structure (SMILES) | Potency
61 | CC[C@]12CCCN3CCc4c(n(c5ccccc45)C(=O)C1)[C@@H]32 | inactive
62 | c1ccc2occc2c1 | inactive
63 | C=CCCCCCC | inactive
64 | COC(=O)/C=C(\C)CCC=C(C)C | inactive
65 | CCN(CCC#N)c1ccc(N=Nc2c(Cl)cc([N+](=O)[O-])cc2Cl)cc1 | inactive
66 | CCCCCC[C@@H](O)C/C=C\CCCCCCCC(=O)OC | inactive
67 | N=C(N)N | inactive
68 | NCCN1CCOCC1 | inactive
69 | O=C(c1ccccc1)c1cc(Cl)ccc1O | inactive
70 | O=C(O)C(=O)Cc1ccccc1 | inactive
71 | NCCc1cnc[nH]1 | inactive
72 | CC/C=C1/OC(=O)c2ccccc21 | inactive
73 | O=C1c2ccccc2C(=O)c2c(Cl)cccc21 | inactive
74 | COC(=O)CCCCCCCC(=O)OC | inactive
75 | OCCN1CCN(CCO)CC1 | inactive
76 | CC/C=C\CCCCCO | inactive
77 | O=C(NOCC1CC1)c1ccc(F)c(F)c1Nc1ccc(I)cc1Cl | inactive
78 | c1ccc(-c2nc3ccccc3[nH]2)cc1 | inactive
79 | CC(=O)Nc1cccc(N)c1 | inactive
80 | COc1ccc(C2CNC(=O)C2)cc1OC1CCCC1 (stereo not given) | inactive
